Source: PubChem
HCV inh: blocks hepatitis C virus | Huh7.5.1 HCVcc-Cre infection, luciferase reporter, 44 h | Potency, µM (doses to about 41.8 µM), inactives show at the highest dose activity change, negative = inhibition, hits mostly inhibitors | 3.4% of 340,000 active | AID 651820; further: on the % scale 0 is the no-effect control and ±100 the full control effect
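Seed cells (1,000/well) for 4 h; treat with compound and infect with HCVcc-Cre, moi about 0.5. Incubate 44 h, then detect luciferase activity.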
NS1 function inh: blocks influenza NS1 protein function; 0.4% of 270,000 active; Potency, µM (top dose mostly 46.1 µM), for inactives: at the top dose activity, positive = more growth; calls by dose curve; further: actives are rising curves; nearly all actives have a fitted effect of over 50% in size
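Compounds were scored for reversing the slow growth caused by influenza A NS1 in S. cerevisiae, measured by optical density at 600 nm. Assay medium contained 2% galactose at pH 6.0; NS1-free yeast of the same strain were the positive control.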
Pf growth 96h: P. falciparum growth inhibition at 96 hour, primary screen for plastid delayed-death inhibitors; 6.9% of 320,000 active; P. falciparum luciferase reporter growth, 96 h; Potency, µM (titrated, usually from 28.7 µM), inactives show at the top dose activity change, negative = inhibition, most hits filed as inhibitors; further: on the % scale 0 is the no-effect control and ±100 the full control effect
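P. falciparum expressing integrated firefly luciferase, in erythrocytes at 2% hematocrit, 0.05% parasitemia, incubated with compounds 96 h at 37 C, 5% CO2. Growth inhibition read as loss of luminescence; two-generation exposure targets delayed-death apicoplast inhibitors.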
AMA1 RON2 block: disrupts binding of P. falciparum AMA1 to RON2 | Potency, µM (titrated, usually from 58.2 µM), without a hit: at the top dose activity change, negative = inhibition, hits mostly inhibitors | 0.2% of 360,000 active | AlphaScreen AMA1-biotinylated RON2 peptide binding;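 further: 0% = vehicle wells and -100% = peptide control; nearly all actives have a fitted effect of over 45% in size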
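AMA1 (3D7) with his tag at 25 nM final met compounds first, then biotinylated RON2 peptide at 25 nM; detection used donor plus acceptor beads, 10 µg/mL apiece, read by AlphaScreen after 30 min at room temperature.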
Pf growth 48h: P. falciparum growth inhibition at 48 hours (one generation) | Potency, µM (series often up to 28.7 µM), for inactives: top-dose activity change, negative = inhibition, hits mostly inhibitors | 5.9% of 310,000 active | P. falciparum luciferase growth in erythrocytes, 48 h; further: on the % scale 0 is the no-effect control and ±100 the full control effect
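Luminescence readout; reporter = integrated firefly luciferase in P. falciparum. RBC culture at 2% hematocrit, 0.1% parasitemia final, 37 C/5% CO2; decreased signal taken as growth inhibition.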
SARS PLP yeast: SARS-CoV PLP inhibition in yeast. S. cerevisiae expressing SARS-CoV PLpro, growth rescue. 0.19% of 330,000 active. Potency, µM (series often up to 32.9 µM), without a hit: at the highest dose activity, positive = growth rescue, hits mostly activators. AID 485353; calls by dose curve; further: 0% is about no effect; nearly all actives have a fitted effect of over 55% in size
Active calls of the source: *; i = inactive; ? = inconclusive; nt = not tested or not shown; ! = not confirmed by another sample; [ ] = another dose, or the depositor's remark. Hits are enriched below; roughly 12% of the tested compounds scored in any of these assays. Unless noted, the call rests on the fitted dose curve; in most records, active means well fitted curve in the direction sought with a large enough effect; inconclusive means small, poorly fitted or top-dose-only effect, or another doubt; inactive means no such curve, though single readings can be large; an effect the other way counts as inactive or inconclusive. Potency means the concentration at half of the fitted maximal effect.

SMILES	HCV inh	NS1 function inh	Pf growth 96h	AMA1 RON2 block	Pf growth 48h	SARS PLP yeast
CCc1ccc(NC(=O)CSc2nc(=O)n(CCCN3CCOCC3)c3c2CCC3)cc1	?	nt	?	1.0%	?	-2.3%
CCCCn1c(=O)c2c(nc3n2CCCN3Cc2ccccc2)n(C)c1=O	-8.7%	-0.8%	?	-9.0%	5.22µM*	3.1%
c1ccc(C(c2nnnn2C2CCCC2)N2CCN(c3ccccc3)CC2)cc1 (stereo not given)	-3.0%	-8.6%	?	-14.4%	13.1µM*	-20.4%
Cn1c(CO)nc2cc(N)ccc21	20.6%	1.4%	0.0%	-0.3%	42.8%	2.7%
O=C(O)c1cn(-c2ccccc2)nc1C(=O)O	10.1%	10.3%	-18.0%	1.0%	-1.4%	-19.7%
CN(Cc1ccccc1)Cc1nc2scc(-c3ccccc3)c2c(=O)[nH]1	-10.5%	nt	?	?	?	-1.7%
CCN(CC)CCCN=C(C)c1c(O)n(C2CCCCC2)c(=O)[nH]c1=O	-1.8%	-7.2%	6.57µM*	-0.4%	4.2%	3.2%
Nc1cc(Cl)nc(N/N=C/c2ccc([N+](=O)[O-])cc2)n1	-16.0%	-2.8%	4.65µM*	4.9%[11.6 µM]	?	15.0%
COc1cccc(-c2cn(-c3cccc(C(F)(F)F)c3)c(=S)[nH]2)c1	?	?	?	53.0%	10.4µM*	1.2%
COc1ccc(-c2nnc(SCc3ccc(C(=O)O)cc3)n2N)cc1	30.2%	4.7%	4.7%	4.9%	53.4%	-1.1%
CS(=O)(=O)c1cccc(-c2nnc(NC(=O)CCS(=O)(=O)c3ccccc3)o2)c1	4.1%	nt	?	91.6%	?	-6.1%
C/C(=N\NC(=S)Nc1c(C)cccc1C)c1cc2ccccc2o1	?	10.7%	11.7µM*	24.4%	?	5.8%
Cc1ccc(C(=O)CNc2nc3c(c(=O)[nH]c(=O)n3C)n2Cc2ccccc2)cc1	8.8%	5.2%	9.28µM*	-1.4%	13.1µM*	-3.0%
Cn1c(=O)n(C)c2cc([N+](=O)[O-])c(N3CCN(C(=O)c4ccccc4Br)CC3)cc21	12.6µM*	-4.5%	9.4%	-3.0%	-16.0%	0.6%
O=P(O)(O)CCP(=O)(c1ccccc1)c1ccccc1	17.9%	4.0%	1.65µM*	1.8%	-12.0%	-0.3%
Cc1nc(N)nc(N)c1-c1ccc(Cl)c(Cl)c1	?	nt	nt	-12.8%	nt	nt
O=C(C1=NN(c2ccccc2)C2C(=O)N(c3ccccc3)C(=O)C12)c1ccccc1 (stereo not given)	-0.9%	?	54.3%	37.9%[11.6 µM]	8.5%	-17.1%
N/C(=N\OC(=O)c1cc(Cl)ccc1Cl)c1ccccn1	11.2µM*	-56.1%	?	63.6%	157.6%	-90.5%
COC(=O)[C@H]1C[C@H](O)CN1S(=O)(=O)c1ccc(Br)cc1F	-1.8%	nt	nt	0.0%	nt	19.8%
Nc1nc(SCc2ccc(F)cc2)ns1	5.7%	nt	3.2%	-5.7%	-3.7%	-4.6%
CCCn1c(N2CCN(CC(=O)c3c[nH]c4ccccc34)CC2)nc2c1c(=O)[nH]c(=O)n2C	12.6µM*	2.6%	0.738µM*	-12.5%	9.28µM*	4.0%
Cc1cc(O)c(C(C)C)cc1NC(=O)Nc1cccc2ccccc12	?	12.5%	?	10.1%	10.4µM*	-1.2%
Cc1ccccc1NS(=O)(=O)c1ccc2[nH]cc(C(=O)NCCCN3CCOCC3)c(=O)c2c1	6.4%	-7.2%	-8.7%	-13.3%	4.15µM*	3.3%
COCCCn1c(=S)[nH]c2sc3c(c2c1=O)CCCS3	18.6%	nt	104.2%	30.6%	104.6%	0.2%
Cn1c(N2CCCCC2)nc2c1c(=O)[nH]c(=O)n2C	-1.1%	?	10.4µM*	-1.9%	-0.5%	17.1%
SMILES	HCV inh	NS1 function inh	Pf growth 96h	AMA1 RON2 block	Pf growth 48h	SARS PLP yeast
CCO[C@@H]1OC(C(=O)N2CCN(Cc3ccccc3)CC2)=C[C@H](c2ccccc2)[C@H]1CCCO	-19.5%	-4.1%	?	6.3%	?	-0.6%
c1ccc2c(NCC3CCCO3)nc(N3CCCCC3)nc2c1 (stereo not given)	?	-2.5%	i	-4.0%	?	-0.4%
CCCCC1(c2ccc(F)cc2)NC(=O)N(CC(=O)N2CCN(C(=O)c3ccco3)CC2)C1=O (stereo not given)	18.6%	-3.6%	6.57µM*	-1.6%	-13.5%	-2.6%
COc1cc2c(cc1N/C=C(\C#N)c1nc(-c3ccccc3)cs1)oc1ccccc12	14.2%	nt	?	4.2%	-4.7%	-3.4%
O=C(NCC1CCCO1)c1cc([N+](=O)[O-])ccc1N1CCC(Cc2ccccc2)CC1 (stereo not given)	-25.9%	nt	?	-4.2%	11.7µM*	-15.7%
COc1ccc(CNC(=O)CSc2nn3c(=O)c(C(C)(C)C)nnc3s2)cc1OC	?	nt	?	48.0%	?	2.2%
Cc1ccc(-c2nc(NCc3cccnc3)c3ccccc3n2)cc1	?	-30.3%	75.5%	8.1%	?	-13.8%
CC1C(c2ccccc2)N(C)C(c2ccccc2)C(C)C1(O)C#Cc1ccccc1 (stereo not given)	0.7%	-35.5%	-15.2%	-8.6%	9.28µM*	-105.6%
CC1(C)Cc2c(sc3nc(-c4ccccc4)n(N)c(=O)c23)CO1	14.2%	10.7%	?	45.3%	52.0%	0.4%
CCOc1ccc(-n2c(SCc3ccc([N+](=O)[O-])cc3)nnc2-c2ccc(OC)cc2)cc1	?	16.7%	8.28µM*	-12.1%	?	6.3%
COc1ccc(S(=O)(=O)NC(C)C)cc1C(=O)N1CCOCC1	0.1%	nt	-6.3%	1.4%	6.1%	-4.7%
O=C(COC(=O)Cc1ccc(Cl)cc1)Nc1c(F)cccc1F	2.1%	nt	5.4%	23.9%	0.6%	1.6%
Cc1ccc(C(=O)NCc2ccco2)cc1[N+](=O)[O-]	7.0%	6.8%	29.4%	-23.7%	-0.8%	-2.3%
CCc1nnc(NC(=O)COC(=O)c2cc(OC)cc(OC)c2)s1	12.4%	nt	nt	24.2%	nt	-10.6%
COc1ccc(/C=C(/NC(=O)c2ccccc2OC)C(=O)Nc2ccc(C(=O)O)cc2)cc1	-1.3%	16.7%	9.28µM*	6.8%	-8.6%	-6.0%
COc1cccc(CNC(=O)CSc2nc(=O)n(Cc3ccncc3)c3c2CCC3)c1	-19.5%	nt	?	18.9%	10.4µM*	nt
O=C(CC(=O)Nc1nc(C23CC4CC(CC(C4)C2)C3)cs1)NCCO	7.4%	0.7%	9.28µM*	-10.3%	13.1µM*	-3.5%
Cc1ccnc(NS(=O)(=O)c2cc(C(F)(F)F)ccc2Cl)c1	nt	6.5%	?	nt	-25.5%	-1.2%
Cc1nn(Cc2ccccc2)c(C)c1NC(=O)CSc1nc2c(c(C(F)(F)F)n1)CCc1ccccc1-2	?	?	8.28µM*	0.0%	5.22µM*	6.2%
